Results filed as inconclusive are left out. Active and inactive are the calls of the source. Calls follow the shape of the dose curve; as a rule, active = well fitted curve in the direction sought with a large enough effect; inconclusive = small, poorly fitted or top-dose-only effect, or another doubt; inactive = no such curve, though single readings can be large; an effect the other way counts as inactive or inconclusive.
Assay: qHTS to identify inhibitors of the type 1 interferon - major histocompatibility complex class I in skeletal muscle: primary screen against the NCATS Pharmaceutical Collection (AID 1347407);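 also: luminescence of HiBiT knocked into endogenous HLA-B as interferon-induced MHC class I level; % is scaled to controls: 0 for no effect and ±100 for the full control effect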
Settings: human skeletal muscle cells, IFN-b-induced MHC-I HiBiT luminescence, 24 h; series mostly up to 45.9 µM; activity change, negative = inhibition: at the top concentration
In short: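 Compounds […] were added to CRISPR-engineered HLA-B-HiBiT C25cl48 human myoblasts with 4.0 ng/ml IFN-beta. After 24 hrs at 37 C, cells were lysed and HiBiT luminescence measured.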

Row | Structure (SMILES) | activity change, negative = inhibition
1 | COc1cc(C(=O)NS(=O)(=O)c2ccccc2C)ccc1Cc1cn(C)c2ccc(NC(=O)OC3CCCC3)cc12 | -3.54% (inactive)
2 | Cc1nc2ccc(CN(C)c3ccc(C(=O)N[C@@H](CCC(=O)O)C(=O)O)s3)cc2c(=O)[nH]1 | -7.92% (inactive)
3 | CC(=O)SC[C@@H](C)C(=O)N1CCC[C@H]1C(=O)N[C@@H](Cc1ccccc1)C(=O)O | 10.1% (inactive)

Assay: qHTS to identify inhibitors of the type 1 interferon - major histocompatibility complex class I in skeletal muscle: primary screen against the NCATS Mechanism Interrogation Plate v5.0 (MIPE) Libary (AID 1347411); also: nearly all actives have a fitted effect of over 65% in size; also: potency is read from the fitted curve at half-maximal effect;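 as to activity change, negative = inhibition: plate controls were vehicle for no effect and reference inhibitor for full effect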
Settings: iHSKM cells + IFN-b, HiBiT-tagged MHC-I luminescence, 24 h; series mostly up to 45.8 µM; activity change, negative = inhibition: at the top concentration
In short: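 Immortalized human C25cl48 myoblasts with HiBit knocked into endogenous HLA-B*08:01 were stimulated with 4.0 ng/ml IFN-beta and exposed to compounds (11-point 1:3 titration, top 46 uM final) for 24 hrs at 37 C; HiBiT lytic luminescence measured.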

Row | Structure (SMILES) | activity change, negative = inhibition | Potency
4 | COc1cc(C(=O)NS(=O)(=O)c2ccccc2C)ccc1Cc1cn(C)c2ccc(NC(=O)OC3CCCC3)cc12 | 6.98% (inactive) | 
5 | Cc1nc2ccc(CN(C)c3ccc(C(=O)N[C@@H](CCC(=O)O)C(=O)O)s3)cc2c(=O)[nH]1 | 14% (inactive) | 
6 | CNC(=O)c1ccc(-c2cnc3ncc(Cc4ccc5ncccc5c4)n3n2)cc1F | 2.59% (inactive) | 
7 | CCCn1c(=O)c2[nH]c(-c3cnn(Cc4cccc(C(F)(F)F)c4)c3)nc2n(CC)c1=O | -5.53% (inactive) | 
8 | COc1ccc(CC2SC(=O)NC2=O)cc1C(=O)NCc1ccc(C(F)(F)F)cc1 (configuration not stated) | 1.95% (inactive) | 
9 | CC(=O)SC[C@@H](C)C(=O)N1CCC[C@H]1C(=O)N[C@@H](Cc1ccccc1)C(=O)O | 11% (inactive) | 
10 | COc1cc(C(=O)N2CCC(N3CCN(C)CC3)CC2)ccc1Nc1ncc2c(n1)N(C)c1ccccc1C(=O)N2C |  | 23.4 µM (active)
11 | NC(=O)c1c(OCc2c(F)cc(Br)cc2F)nsc1NC(=O)NCCCCN1CCCC1 |  | 33 µM (active)
12 | O=C(CCCCCCC(=O)Nc1ccc([C@H]2O[C@@H](CSc3nc(-c4ccccc4)c(-c4ccccc4)o3)C[C@@H](c3ccc(CO)cc3)O2)cc1)NO | 14.6% [at 8.44 µM] (inactive) | 
